Several values for one entry are separate records, joined by “and”; a condition that tells them apart may be missing. Equal values may be shown once. The source holds several records for some structures; these can differ, active in one and inactive in another. Activity calls are given as the source filed them. Rule for the calls: active = hit-call score of the fitted dose curve at least 0.9, where 1 is the maximum; inactive = score below 0.9.
How the values were obtained:
[1] = ATG_CMV_CIS: Attagene CIS-FACTORIAL HepG2 Assay for human CMV (Internal Marker) (AID 2282928); conditions: HepG2 CMV promoter reporter, transcription factor profiling; actives raise or lower the signal;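 note: endpoint acts as a background internal control marker rather than a target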
Procedure, shortened: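 Bidirectional fits against DMSO are applied to reporter mRNA, read by RT-PCR with capillary electrophoresis, from HepG2 cells exposed 24 h. The endpoint serves as an internal CMV background marker within the cis-factorial reporter panel.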

[2] = ATG_DR4_LXR_CIS: Attagene CIS-FACTORIAL HepG2 Assay for human Liver X Receptor (LXR), DR4 submotif (AID 2282929); conditions: HepG2 Attagene DR4 cis-reporter, mRNA transcription; actives raise or lower the signal
Procedure, shortened: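 After transient transfection with multiplexed cis-promoter reporter units, HepG2 cells received test chemicals for 24 h. Reporter mRNA induction, detected by fluorescence after RT-PCR and capillary electrophoresis, was scored relative to DMSO.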

[3] = target: Aryl hydrocarbon receptor (Homo sapiens) (UniProt P35869); experiment: ATG_Ahr_CIS: Attagene CIS-FACTORIAL HepG2 Assay for human Aryl Hydrocarbon Receptor (Ahr) (AID 2282930); conditions: HepG2 AhR cis-factorial reporter transcription; actives raise or lower the signal
Aryl hydrocarbon receptor (Homo sapiens), sequence (P35869 whole entry, looked up): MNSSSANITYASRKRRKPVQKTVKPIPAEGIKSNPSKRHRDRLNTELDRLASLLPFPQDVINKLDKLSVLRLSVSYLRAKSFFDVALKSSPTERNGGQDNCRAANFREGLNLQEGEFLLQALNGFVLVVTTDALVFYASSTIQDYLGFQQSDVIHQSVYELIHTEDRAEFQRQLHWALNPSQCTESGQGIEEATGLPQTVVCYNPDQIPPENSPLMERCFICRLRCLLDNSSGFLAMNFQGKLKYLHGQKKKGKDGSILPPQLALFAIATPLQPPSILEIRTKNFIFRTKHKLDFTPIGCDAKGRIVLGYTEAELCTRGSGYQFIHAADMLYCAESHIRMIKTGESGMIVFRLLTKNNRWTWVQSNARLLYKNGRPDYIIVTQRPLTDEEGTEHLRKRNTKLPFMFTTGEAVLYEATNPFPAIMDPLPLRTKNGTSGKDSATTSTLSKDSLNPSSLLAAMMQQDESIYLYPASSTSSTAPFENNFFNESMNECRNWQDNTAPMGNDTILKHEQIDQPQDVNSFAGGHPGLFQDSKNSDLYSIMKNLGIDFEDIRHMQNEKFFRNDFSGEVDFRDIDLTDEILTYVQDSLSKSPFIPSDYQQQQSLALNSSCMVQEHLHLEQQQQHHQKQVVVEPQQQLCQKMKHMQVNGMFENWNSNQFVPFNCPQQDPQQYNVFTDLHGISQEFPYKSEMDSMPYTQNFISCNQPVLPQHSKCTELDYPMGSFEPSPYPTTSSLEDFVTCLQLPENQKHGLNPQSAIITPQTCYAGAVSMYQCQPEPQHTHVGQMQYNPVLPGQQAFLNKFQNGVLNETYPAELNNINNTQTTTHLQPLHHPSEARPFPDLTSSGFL
Procedure, shortened: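 HepG2 cells transiently transfected with cis-element-driven multiplexed reporter transcription units; endogenous transcription factor activity measured as reporter mRNA 24 h after dosing. RT-PCR, 6-FAM labelling, HpaI digestion, capillary electrophoresis; bidirectional fitting versus DMSO baseline.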

[4] = ATG_AP_1_CIS: Attagene CIS-FACTORIAL HepG2 Assay for human Activator Protein 1 (AP-1) (AID 2282931); conditions: HepG2 Attagene cis-factorial AP-1 reporter mRNA; actives raise or lower the signal
Procedure, shortened: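 After 24 h incubation with test chemical, RNA from transfected HepG2 cells was reverse-transcribed, amplified, fluorescently labelled and digested before capillary electrophoresis. Reporters were driven by cis-regulatory promoters; activity fitted bidirectionally versus DMSO.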

[5] = ATG_AP_2_CIS: Attagene CIS-FACTORIAL HepG2 Assay for human Activator Protein 2 (AP-2) (AID 2282932); conditions: HepG2 AP-2 cis-reporter, Attagene transcription factor profiling; actives raise or lower the signal
Procedure, shortened: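 Cells (HepG2) transfected with promoter-driven reporter constructs, treated 24 h. Total RNA reverse-transcribed, reporter cDNA PCR-amplified, FAM-labelled by primer extension, digested, resolved by capillary electrophoresis. Activity fitted both directions versus DMSO.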

[6] = ATG_BRE_CIS: Attagene CIS-FACTORIAL HepG2 Assay for human Bone Morphogenetic Protein (BMP) Response Element (BRE) (AID 2282933); conditions: HepG2 BMP response element reporter, Attagene transcription factor profiling; actives raise or lower the signal
Procedure, shortened: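 After a 24 h chemical treatment, transiently transfected HepG2 cells were lysed for RNA; reporter transcripts were quantified by fluorescent RT-PCR and capillary electrophoresis, normalised to DMSO.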

[7] = target: Transcription factor E2F1 (Homo sapiens) (UniProt Q01094); experiment: ATG_E2F_CIS: Attagene CIS-FACTORIAL HepG2 Assay for human E2F Transcription Factor 1 (AID 2282935); conditions: HepG2 Attagene cis-reporter, E2F reporter RNA transcripts; actives raise or lower the signal
Transcription factor E2F1 (Homo sapiens), sequence (Q01094 whole entry, looked up): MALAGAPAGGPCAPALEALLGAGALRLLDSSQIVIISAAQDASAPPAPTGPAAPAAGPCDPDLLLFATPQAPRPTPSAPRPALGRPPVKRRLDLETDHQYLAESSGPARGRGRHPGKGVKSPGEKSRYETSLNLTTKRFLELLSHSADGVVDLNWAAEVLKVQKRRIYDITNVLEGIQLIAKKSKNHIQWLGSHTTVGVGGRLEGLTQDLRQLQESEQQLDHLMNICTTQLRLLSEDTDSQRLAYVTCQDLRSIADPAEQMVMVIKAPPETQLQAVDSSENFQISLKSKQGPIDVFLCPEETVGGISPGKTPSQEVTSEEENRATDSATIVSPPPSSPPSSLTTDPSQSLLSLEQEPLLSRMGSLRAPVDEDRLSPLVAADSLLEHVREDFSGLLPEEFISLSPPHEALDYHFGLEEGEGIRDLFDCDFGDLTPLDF
Procedure, shortened: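 First, HepG2 cells were transfected with reporter transcription units. Next, they were dosed for 24 h. Then RNA was isolated, converted to cDNA, PCR-amplified, FAM-labeled, HpaI-digested and analyzed by capillary electrophoresis.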

[8] = ATG_E_Box_CIS: Attagene CIS-FACTORIAL HepG2 Assay for human Enhancer Box (E-box) (AID 2282936); conditions: HepG2 E-box cis-reporter transcription, actives raise or lower the signal
Procedure, shortened: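 Endogenous transcription factor activity was sensed in human HepG2 liver cells through transfected cis-promoter reporter units. After 24 h of dosing, total RNA was reverse-transcribed and reporter cDNA resolved by capillary electrophoresis.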

[9] = ATG_M_61_CIS: Attagene CIS-FACTORIAL HepG2 Assay for M61 Transcription Factor (Internal Marker) (AID 2282937); conditions: HepG2 Attagene CIS-FACTORIAL M61 internal marker reporter; actives raise or lower the signal
Procedure, shortened: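 Using transiently transfected HepG2 liver cells, reporter transcript levels were assessed 24 h post-dosing by RT-PCR and capillary electrophoresis. Changes in either direction were fitted relative to DMSO controls.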

[10] = ATG_M_19_CIS: Attagene CIS-FACTORIAL HepG2 Assay for M19 Transcription Factor (Internal Marker) (AID 2282939); conditions: HepG2 Attagene CIS-FACTORIAL M19 internal marker reporter; actives raise or lower the signal
Procedure, shortened: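 In this multiplexed cell assay, transiently transfected HepG2 reporter units report endogenous transcription-factor activity; after 24 hours of treatment, labelled reporter cDNA fragments are quantified by capillary electrophoresis and fitted bidirectionally against DMSO.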

[11] = ATG_Ets_CIS: Attagene CIS-FACTORIAL HepG2 Assay for human Erythroblast Transformation Specific (ETS) (AID 2282941); conditions: HepG2 ETS cis-reporter transcription, actives raise or lower the signal
Procedure, shortened: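 Endogenous transcription factor activity read as reporter mRNA via RT-PCR and capillary electrophoresis, with gain or loss fitted bidirectionally against DMSO. Human HepG2 liver cells, transiently transfected CIS reporter constructs, 24 h exposure.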

[12] = ATG_FoxO_CIS: Attagene CIS-FACTORIAL HepG2 Assay for human Forkhead box O (FoxO) (AID 2282943); conditions: HepG2 Attagene cis-reporter, FoxO element, mRNA; actives raise or lower the signal
Procedure, shortened: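 HepG2 cells transiently transfected with cis-promoter-driven multiple reporter transcription units; 24 h after chemical dosing, reporter mRNA quantified by RT-PCR, fluorescent primer extension, HpaI digestion and capillary electrophoresis. Bidirectional fitting versus DMSO baseline.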

[13] = ATG_GATA_CIS: Attagene CIS-FACTORIAL HepG2 Assay for human GATA Binding Protein (AID 2282944); conditions: HepG2 GATA cis-element reporter, Attagene multiplex mRNA; actives raise or lower the signal
Procedure, shortened: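 Measures endogenous transcription factor-driven reporter mRNA in HepG2 cells transiently carrying cis-regulated constructs. 24 h dosing; RNA via oligo(dT) reverse transcription, PCR, HpaI digestion, capillary electrophoresis; fitted relative to DMSO.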

[14] = ATG_GLI_CIS: Attagene CIS-FACTORIAL HepG2 Assay for human Zinc Finger Protein GLI1 (AID 2282945); conditions: HepG2, Attagene cis-factorial reporter mRNA, GLI element; actives raise or lower the signal
Procedure, shortened: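 HepG2 cells transiently transfected with cis-promoter multiplexed reporter units report endogenous transcription factor activity. After 24 h chemical exposure, reporter mRNA was quantified by RT-PCR, 6-FAM labelling, HpaI digestion and capillary electrophoresis, with bidirectional fitting against DMSO.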

[15] = target: Bile acid receptor (Homo sapiens) (UniProt Q96RI1); experiment: ATG_IR1_CIS: Attagene CIS-FACTORIAL HepG2 Assay for human Nuclear Receptor Subfamily 1 Group H Member 4 (NR1H4), IR1 submotif (AID 2282946); conditions: IR1 reporter transcription, actives raise or lower the signal
Bile acid receptor (Homo sapiens), sequence (Q96RI1 whole entry, looked up): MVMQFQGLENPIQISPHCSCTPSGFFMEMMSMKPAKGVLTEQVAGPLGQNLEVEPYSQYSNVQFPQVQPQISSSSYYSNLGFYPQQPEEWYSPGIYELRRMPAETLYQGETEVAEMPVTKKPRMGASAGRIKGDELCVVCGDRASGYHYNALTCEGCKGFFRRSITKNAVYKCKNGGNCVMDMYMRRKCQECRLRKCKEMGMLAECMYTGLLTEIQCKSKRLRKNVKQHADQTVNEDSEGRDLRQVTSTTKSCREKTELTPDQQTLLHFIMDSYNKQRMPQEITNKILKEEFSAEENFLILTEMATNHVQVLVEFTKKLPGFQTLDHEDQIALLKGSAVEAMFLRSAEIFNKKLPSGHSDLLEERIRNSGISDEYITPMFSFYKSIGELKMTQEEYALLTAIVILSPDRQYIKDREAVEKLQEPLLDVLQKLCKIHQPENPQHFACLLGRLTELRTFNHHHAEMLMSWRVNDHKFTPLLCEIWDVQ
Procedure, shortened: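 Readout: reporter transcript levels by RT-PCR with fluorescent capillary electrophoresis, from HepG2 cells transiently transfected with multiplexed cis-regulated reporters and dosed 24 h. Gain- or loss-of-signal fitted versus DMSO negative control.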

[16] = ATG_GRE_CIS: Attagene CIS-FACTORIAL HepG2 Assay for human Glucocorticoid Response Elements (GRE) (AID 2282947); conditions: HepG2 GRE cis-reporter, Attagene multiplex mRNA; actives raise or lower the signal
Procedure, shortened: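 Cells (HepG2) bearing transfected cis-promoter reporter transcription units were treated with chemical for 24 hours. Reporter mRNA was measured via RT-PCR with capillary electrophoresis, and activity was fitted in both directions relative to DMSO.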

[17] = ATG_EGR_CIS: Attagene CIS-FACTORIAL HepG2 Assay for human Early Growth Response 1 (EGR1) (AID 2282938); conditions: HepG2 Attagene CIS-FACTORIAL EGR reporter mRNA; actives raise or lower the signal
Procedure, shortened: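 Fluorescent capillary-electrophoresis signal of reporter cDNA fragments serves as read-out. HepG2 cells bear transiently transfected cis-promoter reporter units and are exposed 24 h; gain- or loss-of-signal is fitted against DMSO.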

[18] = target: Hepatocyte nuclear factor 3-beta (Homo sapiens) (UniProt Q9Y261); experiment: ATG_FoxA2_CIS: Attagene CIS-FACTORIAL HepG2 Assay for human Forkhead box A2 (FOXA2) (AID 2282942); conditions: HepG2 cis-reporter transcription factor activity, 24 h; actives raise or lower the signal
Hepatocyte nuclear factor 3-beta (Homo sapiens), sequence (Q9Y261 whole entry, looked up, the tested form may be a part): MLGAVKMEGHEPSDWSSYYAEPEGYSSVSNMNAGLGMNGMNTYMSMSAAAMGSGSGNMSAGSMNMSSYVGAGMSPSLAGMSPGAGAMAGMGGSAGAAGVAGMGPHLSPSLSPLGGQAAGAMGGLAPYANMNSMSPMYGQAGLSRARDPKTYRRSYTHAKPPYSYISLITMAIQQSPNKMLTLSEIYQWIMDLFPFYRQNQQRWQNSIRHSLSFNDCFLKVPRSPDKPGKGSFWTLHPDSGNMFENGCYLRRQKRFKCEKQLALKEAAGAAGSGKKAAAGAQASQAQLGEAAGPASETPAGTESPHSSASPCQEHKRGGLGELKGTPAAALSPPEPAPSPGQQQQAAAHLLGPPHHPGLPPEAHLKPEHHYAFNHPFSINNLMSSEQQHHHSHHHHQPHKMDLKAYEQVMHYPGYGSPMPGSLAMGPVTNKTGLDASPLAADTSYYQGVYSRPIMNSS
Procedure, shortened: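 Fluorescence signal of reporter cDNA fragments, separated by capillary electrophoresis, reflects endogenous transcription factor activity in transfected HepG2 after 24 h. Both increases and decreases fitted against DMSO.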

[19] = target: Retinoic acid receptor alpha (Homo sapiens) (UniProt P10276); experiment: ATG_DR5_RAR_CIS: Attagene CIS-FACTORIAL HepG2 Assay for human Retinoic Acid Receptor Alpha (RARE), DR5 submotif (AID 2282934); conditions: HepG2 Attagene cis-factorial RARE DR5 reporter, mRNA; actives raise or lower the signal;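 for AC50: reporter responds to endogenous RAR alpha beta and gamma in HepG2 not RARA alone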
Retinoic acid receptor alpha (Homo sapiens), sequence (P10276 whole entry, looked up): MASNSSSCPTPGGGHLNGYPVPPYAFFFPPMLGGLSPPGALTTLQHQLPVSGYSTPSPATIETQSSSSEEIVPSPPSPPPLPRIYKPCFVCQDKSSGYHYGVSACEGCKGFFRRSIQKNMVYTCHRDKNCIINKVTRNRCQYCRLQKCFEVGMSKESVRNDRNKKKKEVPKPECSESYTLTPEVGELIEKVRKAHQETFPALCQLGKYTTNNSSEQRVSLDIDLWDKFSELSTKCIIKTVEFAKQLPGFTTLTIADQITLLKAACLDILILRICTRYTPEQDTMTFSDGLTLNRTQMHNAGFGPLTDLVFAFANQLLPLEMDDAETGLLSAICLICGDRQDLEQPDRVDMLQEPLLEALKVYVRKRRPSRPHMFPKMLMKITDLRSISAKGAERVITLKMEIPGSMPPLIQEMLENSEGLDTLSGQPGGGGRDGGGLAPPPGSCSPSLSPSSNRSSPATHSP
Procedure, shortened: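 HepG2 cells transiently transfected with multiplexed reporter units under cis (DR5 RARE) promoters, so endogenous transcription factor activity is measured. After 24 h compound exposure, reporter mRNA is quantified by RT-PCR with fluorescent labelling and capillary electrophoresis; bidirectional fitting versus DMSO.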

[20] = ATG_ERE_CIS: Attagene CIS-FACTORIAL HepG2 Assay for Estrogen Response Element (ERE) (AID 2282940); conditions: HepG2 ERE cis-reporter, Attagene RNA transcript; actives raise or lower the signal
Procedure, shortened: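 Measuring endogenous transcription factor output, the assay doses transfected HepG2 cells for 24 hours and quantifies reporter transcripts by fluorescent RT-PCR and capillary electrophoresis, with DMSO as baseline.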

Measured: AC50

O=c1oc2ccccc2c(O)c1C(CC(O)c1ccc(-c2ccc(Br)cc2)cc1)c1ccccc1 (configuration not stated)
active: [2] 37.6 µM and 30.8 µM | [4] 7.97 µM and 57.9 µM | [5] 54.8 µM and 48.2 µM | [7] 40.6 µM | [8] 54.6 µM | [14] 46.3 µM | [15] 50.1 µM and 43.6 µM
inactive: [1] | [3] | [6] | [7] | [8] | [9] | [10] | [11] | [12] | [13] | [14] | [16]

COc1ccc(N)cc1
not listed: [15] | [19] | [20]
inactive: all other assays above

CC(C)CC(C)(c1ccc(O)cc1)c1ccc(O)cc1
active: [2] 11.1 µM | [4] 11.1 µM
not listed: [16] | [17] | [20]
inactive: all other assays above

Clc1cc(C(Cl)(Cl)Cl)cnc1Cl
active: [2] 8.81 µM | [4] 12.6 µM | [7] 33.4 µM | [8] 4.54 µM
not listed: [12] | [15] | [16] | [17]
inactive: all other assays above

CC(C=O)Cc1ccc2c(c1)OCO2 (configuration not stated)
not listed: [10] | [20]
inactive: all other assays above

C[CH2][Hg][S]c1ccccc1C(=O)O
active: [2] 5.13 µM | [5] 4.81 µM | [19] 1.11 µM | [8] 6.19 µM | [11] 3.71 µM | [13] 1.99 µM
not listed: [12] | [17] | [18] | [20]
inactive: all other assays above

CNC(=O)O/N=C/C(C)(C)S(C)(=O)=O
not listed: [15] | [17]
inactive: all other assays above

CCCSP(=S)(OCC)Oc1ccc(Cl)cc1Cl (configuration not stated)
active: [4] 31.7 µM | [20] 10.3 µM
not listed: [10] | [15] | [16] | [17]
inactive: all other assays above

N#CCC#N
active: [19] 63.4 µM
not listed: [15] | [17]
inactive: all other assays above

CCOc1ccc(N)cc1
not listed: [12] | [15] | [17] | [18] | [20]
inactive: all other assays above

Cc1cc(Cl)ccc1O
not listed: [17] | [20]
inactive: all other assays above

C[C@@H]1O[C@@H](O[C@H]2C[C@@H](O)[C@]3(CO)[C@H]4[C@H](O)C[C@]5(C)[C@@H](C6=CC(=O)OC6)CC[C@]5(O)[C@@H]4CC[C@]3(O)C2)[C@H](O)[C@H](O)[C@H]1O
active: [2] 0.207 µM | [4] 0.215 µM | [5] 0.119 µM | [19] 0.155 µM | [11] 0.221 µM | [12] 0.233 µM | [13] 0.0716 µM | [16] 0.287 µM
not listed: [17]
inactive: all other assays above

CCOP(=O)(OCC)OC(=CCl)c1ccc(Cl)cc1Cl
active: [20] 11.1 µM
not listed: [15] | [17]
inactive: all other assays above

O=C(NC(=O)c1c(F)cccc1F)Nc1cc(Cl)c(Oc2ncc(C(F)(F)F)cc2Cl)c(Cl)c1
active: [2] 4.57 µM
not listed: [10] | [20]
inactive: all other assays above

CCOC(=O)c1ccccc1S(=O)(=O)NC(=O)Nc1nc(Cl)cc(OC)n1
not listed: [17]
inactive: all other assays above

From PubChem BioAssay (EPA / NIEHS)
